# Test results taken from PubChem BioAssay (EPA / NIEHS).
# Activity calls are given as the source filed them. How the source made its calls: active means hit-call score of the fitted dose curve at least 0.9, where 1 is the maximum; inactive means score below 0.9.
# What was measured:
# [1] = read-out: Tumor necrosis factor receptor superfamily member 6 (Homo sapiens) (UniProt P25445); assay: LTEA_HepaRG_FAS: Life Technologies and Expression Analysis (LTEA) Assay for Fas cell surface death receptor (FAS) using HepaRG (AID 2283447); settings: mRNA level, 48 h; actives raise or lower the signal
# Summary of the method: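 Differentiated HepaRG cells in serum-free induction medium were exposed 48 h to 8 half-log concentrations up to 100 uM in 0.5% DMSO, in duplicate. FAS mRNA was measured by qRT-PCR normalised to ACTB, GAPDH and POLR2A; bidirectional fit versus DMSO.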
# [2] = read-out: Fatty acid synthase (Homo sapiens) (UniProt P49327); assay: LTEA_HepaRG_FASN: Life Technologies and Expression Analysis (LTEA) Assay for Fatty Acid Synthase (FASN) using HepaRG (AID 2283448); settings: mRNA level, 48 h; actives raise or lower the signal
# Summary of the method: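 Differentiated human HepaRG cells were exposed for 48 h in serum-free induction medium to eight half-log concentrations up to 100 uM in 0.5% DMSO, in duplicate. FASN mRNA was quantified by TaqMan qRT-PCR, normalized to ACTB/GAPDH/POLR2A, and fitted bidirectionally against DMSO.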
# [3] = read-out: Cyclin D2 (CCND2), CCND2 (gene 894); assay: LTEA_HepaRG_CCND2: Life Technologies and Expression Analysis (LTEA) Assay for Cyclin D2 (CCND2) using HepaRG (AID 2283449); settings: mRNA level, 48 h; actives raise or lower the signal;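 further: CCND2 transcript measured by TaqMan qRT-PCR and normalised to three housekeeping genes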
# Summary of the method: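 Chemicals in 0.5% DMSO, eight half-log concentrations from 100 uM top, were applied in duplicate for 48 h to human HepaRG cells in serum-free induction medium. CCND2 mRNA by TaqMan qRT-PCR, normalised to ACTB/GAPDH/POLR2A; bidirectional fit versus DMSO.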
# [4] = read-out: Cyclin Dependent Kinase Inhibitor 1A (CDKN1A), CDKN1A (gene 1026); assay: LTEA_HepaRG_CDKN1A: Life Technologies and Expression Analysis (LTEA) Assay for Cyclin Dependent Kinase Inhibitor 1A (CDKN1A) using HepaRG (AID 2283450); settings: mRNA level, 48 h; actives raise or lower the signal
# Summary of the method: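 Read-out is CDKN1A mRNA by TaqMan qRT-PCR, normalized to three housekeeping genes and fitted in both directions against the DMSO baseline. Human HepaRG cells were treated 48 h with test chemicals up to 100 uM in half-log steps, 0.5% DMSO.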
# [5] = read-out: Cyclin D1 (CCND1), CCND1 (gene 595); assay: LTEA_HepaRG_CCND1: Life Technologies and Expression Analysis (LTEA) Assay for Cyclin D1 (CCND1) using HepaRG (AID 2283451); settings: mRNA level, 48 h; actives raise or lower the signal;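 on AC50: TaqMan qRT-PCR transcript level normalised to ACTB GAPDH and POLR2A housekeeping genes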
# Summary of the method: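 HepaRG plated 48 h, medium switched to serum-free induction medium, chemicals added in duplicate (top 100 uM, half-log steps, 0.5% DMSO) for 48 h, cells lysed, RNA measured by TaqMan qRT-PCR.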
# [6] = read-out: catalase (CAT), CAT (gene 847); assay: LTEA_HepaRG_CAT: Life Technologies and Expression Analysis (LTEA) Assay for catalase (CAT) using HepaRG (AID 2283452); settings: mRNA level, 48 h; actives raise or lower the signal;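 on AC50: TaqMan qRT-PCR signal normalized to ACTB GAPDH and POLR2A housekeeping genes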
# Summary of the method: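 HepaRG cells in serum-free induction medium, 0.5% DMSO vehicle, exposed 48 h in duplicate over 8 half-log concentrations from 100 uM. CAT mRNA measured by qRT-PCR, normalized to ACTB, GAPDH, POLR2A; bidirectional fit versus DMSO.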
# [7] = read-out: flavin-containing dimethylaniline monooxygenases 3 (FMO3), FMO3 (gene 2328); assay: LTEA_HepaRG_FMO3: Life Technologies and Expression Analysis (LTEA) Assay for flavin-containing dimethylaniline monooxygenases 3 (FMO3) using HepaRG (AID 2283453); settings: mRNA level, 48 h; actives raise or lower the signal
# Summary of the method: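 HepaRG, 48 h exposure, 8-pt half-log series from 100 uM, 0.5% DMSO vehicle, duplicates; FMO3 transcript by Fluidigm TaqMan qRT-PCR, housekeeping-normalized; gain/loss fit vs DMSO.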
# [8] = read-out: Cytochrome P450 (CYP1A1), CYP1A1 (gene 1543); assay: LTEA_HepaRG_CYP1A1: Life Technologies and Expression Analysis (LTEA) Assay for Cytochrome P450 (CYP1A1) using HepaRG (AID 2283454); settings: mRNA level, 48 h; actives raise or lower the signal
# Summary of the method: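 HepaRG, 48 h post-plating switched to serum-free induction medium; 8-pt conc-response (top 100 uM, half-log, 0.5% DMSO), duplicates, 48 h. Lysis in RLT, TaqMan qRT-PCR for CYP1A1; gain or loss vs DMSO.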
# [9] = read-out: CFLAR gene, CFLAR (gene 8837); assay: LTEA_HepaRG_CFLAR: Life Technologies and Expression Analysis (LTEA) Assay for CFLAR gene using HepaRG (AID 2283455); settings: mRNA level, 48 h; actives raise or lower the signal
# Summary of the method: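 Differentiated HepaRG cells in serum-free induction medium were exposed 48 h in duplicate to eight half-log concentrations up to 100 uM in 0.5% DMSO; mRNA measured by TaqMan qRT-PCR, normalized to ACTB, GAPDH, POLR2A; bidirectional fitting versus DMSO.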
# [10] = read-out: Forkhead box O1 (FOXO1), FOXO1 (gene 2308); assay: LTEA_HepaRG_FOXO1: Life Technologies and Expression Analysis (LTEA) Assay for Forkhead box O1 (FOXO1) using HepaRG (AID 2283456); settings: mRNA level, 48 h; actives raise or lower the signal
# Summary of the method: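 Differentiated HepaRG cells, in serum-free induction medium with 0.5% DMSO, exposed 48 h in duplicate to 8-point half-log series from 100 uM. FOXO1 mRNA measured by TaqMan qRT-PCR, normalized to ACTB, GAPDH, POLR2A; bidirectional fit versus DMSO.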
# [11] = read-out: growth arrest and DNA damage 45 (GADD45A), GADD45A (gene 1647); assay: LTEA_HepaRG_GADD45A: Life Technologies and Expression Analysis (LTEA) Assay for growth arrest and DNA damage 45 (GADD45A) using HepaRG (AID 2283458); settings: mRNA level, 48 h; actives raise or lower the signal
# Summary of the method: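 Differentiated HepaRG cells were exposed in duplicate for 48 h in serum-free induction medium to 8-point half-log concentrations up to 100 uM in 0.5% DMSO. GADD45A mRNA was measured by TaqMan qRT-PCR, normalized to ACTB, GAPDH and POLR2A, with bidirectional fitting versus DMSO.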
# [12] = read-out: Forkhead box O3 (FOXO3), FOXO3 (gene 2309); assay: LTEA_HepaRG_FOXO3: Life Technologies and Expression Analysis (LTEA) Assay for Forkhead box O3 (FOXO3) using HepaRG (AID 2283459); settings: mRNA level, 48 h; actives raise or lower the signal
# Summary of the method: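 Differentiated human HepaRG cells, 48 h post-plating, exposed in duplicate for 48 h in serum-free induction medium; 8-point half-log series from 100 uM in 0.5% DMSO. FOXO3 mRNA by TaqMan qRT-PCR, normalized to ACTB/GAPDH/POLR2A; bidirectional fit versus DMSO.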
# [13] = read-out: ABC Transporter (ABCB1), ABCB1 (gene 5243); assay: LTEA_HepaRG_ABCB1: Life Technologies and Expression Analysis (LTEA) Assay for ABC Transporter (ABCB1) using HepaRG (AID 2283460); settings: mRNA level, 48 h; actives raise or lower the signal
# Summary of the method: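 HepaRG cells exposed in duplicate for 48 h in serum-free induction medium to eight half-log concentrations up to 100 uM in 0.5% DMSO. ABCB1 mRNA quantified by qRT-PCR, normalised to ACTB, GAPDH and POLR2A; fitted bidirectionally versus DMSO.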
# [14] = read-out: growth arrest and DNA damage 45 (GADD45B), GADD45B (gene 4616); assay: LTEA_HepaRG_GADD45B: Life Technologies and Expression Analysis (LTEA) Assay for growth arrest and DNA damage 45 (GADD45B) using HepaRG (AID 2283461); settings: mRNA level, 48 h; actives raise or lower the signal
# Summary of the method: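 HepaRG, ~100,000 cells/well, 48 h plating; serum-free induction medium; cpd 100 uM top, half-log x8, 0.5% DMSO, duplicate, 48 h; lysis in RLT, RNA isolation, qRT-PCR; norm ACTB/GAPDH/POLR2A; bidirectional fit vs DMSO.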
# [15] = read-out: ABC Transporter (ABCC3), ABCC3 (gene 8714); assay: LTEA_HepaRG_ABCC3: Life Technologies and Expression Analysis (LTEA) Assay for ABC Transporter (ABCC3) using HepaRG (AID 2283462); settings: mRNA level, 48 h; actives raise or lower the signal
# Summary of the method: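 Human HepaRG, 48 h dosing, 8-pt half-log series from 100 uM, 0.5% DMSO vehicle, duplicates. ABCC3 mRNA by TaqMan qRT-PCR, housekeeping-normalized; bidirectional curve fit vs DMSO.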
# [16] = read-out: ABC Transporter (ABCB11), ABCB11 (gene 8647); assay: LTEA_HepaRG_ABCB11: Life Technologies and Expression Analysis (LTEA) Assay for ABC Transporter (ABCB11) using HepaRG (AID 2283463); settings: mRNA level, 48 h; actives raise or lower the signal
# Summary of the method: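 Differentiated human HepaRG cells in serum-free induction medium, dosed in duplicate for 48 h. Eight-point half-log series from 100 uM in 0.5% DMSO; ABCB11 mRNA by qRT-PCR, normalized to ACTB, GAPDH, POLR2A, fitted bidirectionally versus DMSO.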
# [17] = read-out: ABC Transporter (ABCC2), ABCC2 (gene 1244); assay: LTEA_HepaRG_ABCC2: Life Technologies and Expression Analysis (LTEA) Assay for ABC Transporter (ABCC2) using HepaRG (AID 2283464); settings: mRNA level, 48 h; actives raise or lower the signal
# Summary of the method: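 HepaRG, 48 h post-plating; serum-free induction medium; cpd 8-pt, 100 uM top, half-log, 0.5% DMSO, duplicate, 48 h. Readout: ABCC2 mRNA by qRT-PCR, norm. ACTB/GAPDH/POLR2A. Bidirectional fit vs DMSO baseline.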
# [18] = CEETOX_H295R_ESTRADIOL: CeeTox H295R High-throughput Steroidogenesis Assay for Estradiol (AID 2283440); settings: actives raise or lower the signal;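 further: estradiol secreted into medium quantified by LC-MS/MS after dansyl derivatisation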
# Summary of the method: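 Estradiol secreted into the medium was measured by tandem mass spectrometry after liquid-liquid extraction and dansylation. Human H295R cells had been forskolin-primed (10 uM, 48 h) before a 48 h chemical exposure with 0.1% DMSO.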
# [19] = CEETOX_H295R_ESTRONE: CeeTox H295R High-throughput Steroidogenesis Assay for Estrone (AID 2283441); settings: actives raise or lower the signal;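 further: estrone secreted into medium measured by LC-MS/MS after dansyl derivatization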
# Summary of the method: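 H295R cells; 48 h forskolin (10 uM) prestimulation; 48 h compound exposure, 0.1% DMSO final. Medium estrone: MTBE extraction, dansyl derivatization, HPLC-MS/MS. Bidirectional fit vs DMSO.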
# Chain of Fatty acid synthase (Homo sapiens) (P49327 whole entry, looked up): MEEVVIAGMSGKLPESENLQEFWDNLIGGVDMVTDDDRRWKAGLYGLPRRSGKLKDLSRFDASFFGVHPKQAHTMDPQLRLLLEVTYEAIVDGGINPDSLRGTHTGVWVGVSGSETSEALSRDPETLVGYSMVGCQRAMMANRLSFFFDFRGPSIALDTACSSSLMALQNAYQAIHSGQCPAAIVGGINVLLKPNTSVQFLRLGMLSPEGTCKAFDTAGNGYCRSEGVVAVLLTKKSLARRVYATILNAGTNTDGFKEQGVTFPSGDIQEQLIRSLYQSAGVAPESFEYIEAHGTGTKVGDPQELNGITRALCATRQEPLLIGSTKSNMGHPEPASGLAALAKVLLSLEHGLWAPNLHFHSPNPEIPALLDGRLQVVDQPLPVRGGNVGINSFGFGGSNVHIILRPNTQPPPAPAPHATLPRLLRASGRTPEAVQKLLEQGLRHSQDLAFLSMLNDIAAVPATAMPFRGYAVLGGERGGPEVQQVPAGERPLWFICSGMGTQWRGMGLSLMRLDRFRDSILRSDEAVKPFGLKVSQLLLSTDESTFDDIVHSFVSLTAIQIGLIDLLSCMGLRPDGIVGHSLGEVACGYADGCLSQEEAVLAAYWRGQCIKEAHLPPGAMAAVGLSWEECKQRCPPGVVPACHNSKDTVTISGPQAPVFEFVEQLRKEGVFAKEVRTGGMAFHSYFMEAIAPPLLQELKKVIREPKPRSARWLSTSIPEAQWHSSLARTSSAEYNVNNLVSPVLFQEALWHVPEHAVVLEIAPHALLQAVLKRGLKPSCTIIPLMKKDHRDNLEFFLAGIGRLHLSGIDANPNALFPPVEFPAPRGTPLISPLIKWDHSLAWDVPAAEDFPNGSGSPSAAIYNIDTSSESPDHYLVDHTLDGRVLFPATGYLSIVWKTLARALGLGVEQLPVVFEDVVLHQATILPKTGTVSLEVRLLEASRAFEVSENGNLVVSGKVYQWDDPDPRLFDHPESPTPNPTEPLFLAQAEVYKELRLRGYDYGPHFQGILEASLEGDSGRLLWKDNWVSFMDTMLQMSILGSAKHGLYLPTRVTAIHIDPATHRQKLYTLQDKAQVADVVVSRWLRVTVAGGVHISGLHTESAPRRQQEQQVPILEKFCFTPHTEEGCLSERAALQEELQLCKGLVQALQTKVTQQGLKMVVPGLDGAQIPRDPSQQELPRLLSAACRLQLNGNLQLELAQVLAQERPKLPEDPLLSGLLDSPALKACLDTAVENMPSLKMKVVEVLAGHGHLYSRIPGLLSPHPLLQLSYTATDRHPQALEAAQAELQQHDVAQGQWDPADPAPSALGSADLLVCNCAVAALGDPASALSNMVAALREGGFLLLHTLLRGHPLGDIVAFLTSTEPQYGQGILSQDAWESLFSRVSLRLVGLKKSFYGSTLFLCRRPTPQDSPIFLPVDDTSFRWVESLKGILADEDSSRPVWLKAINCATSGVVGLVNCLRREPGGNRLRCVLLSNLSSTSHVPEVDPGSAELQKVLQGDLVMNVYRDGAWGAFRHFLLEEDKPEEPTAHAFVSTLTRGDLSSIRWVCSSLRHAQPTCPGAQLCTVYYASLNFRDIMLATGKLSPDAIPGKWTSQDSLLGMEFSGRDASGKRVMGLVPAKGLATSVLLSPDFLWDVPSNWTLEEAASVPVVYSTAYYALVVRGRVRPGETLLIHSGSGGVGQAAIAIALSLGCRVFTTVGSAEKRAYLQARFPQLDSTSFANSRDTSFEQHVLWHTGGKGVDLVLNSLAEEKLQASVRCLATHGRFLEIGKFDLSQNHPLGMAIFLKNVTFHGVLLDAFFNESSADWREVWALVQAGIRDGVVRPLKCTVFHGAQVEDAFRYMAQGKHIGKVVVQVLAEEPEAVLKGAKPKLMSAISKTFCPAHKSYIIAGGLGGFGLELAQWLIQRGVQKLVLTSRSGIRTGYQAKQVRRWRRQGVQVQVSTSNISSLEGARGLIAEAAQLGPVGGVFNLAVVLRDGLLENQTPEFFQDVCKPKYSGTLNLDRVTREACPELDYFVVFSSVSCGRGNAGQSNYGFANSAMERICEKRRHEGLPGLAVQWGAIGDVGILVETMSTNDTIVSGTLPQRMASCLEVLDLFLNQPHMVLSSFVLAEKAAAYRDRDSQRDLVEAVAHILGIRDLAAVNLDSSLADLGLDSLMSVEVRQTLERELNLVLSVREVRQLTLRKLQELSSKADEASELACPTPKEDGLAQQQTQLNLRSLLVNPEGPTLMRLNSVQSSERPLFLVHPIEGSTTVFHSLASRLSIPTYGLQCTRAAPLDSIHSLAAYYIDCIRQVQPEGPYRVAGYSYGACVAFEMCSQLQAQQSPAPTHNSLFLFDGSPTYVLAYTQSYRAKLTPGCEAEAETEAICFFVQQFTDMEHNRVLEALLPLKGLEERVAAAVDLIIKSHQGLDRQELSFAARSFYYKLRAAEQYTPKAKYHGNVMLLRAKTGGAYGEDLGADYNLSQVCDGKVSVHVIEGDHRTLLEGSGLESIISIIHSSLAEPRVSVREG
smiles,measurement,setting,value
CC(C)C(=O)Nc1ccc([N+](=O)[O-])c(C(F)(F)F)c1,AC50,[1],67 µM (active)
same,AC50,[2],37 µM (active)
same,outcome,[3],inactive
same,AC50,[4],50 µM (active)
same,AC50,[5],12.4 µM (active)
same,AC50,[6],62.1 µM (active)
same,AC50,[7],50 µM (active)
same,AC50,[8],11.3 µM (active)
same,AC50,[9],50 µM (active)
same,AC50,[10],50 µM (active)
same,AC50,[11],67.9 µM (active)
same,outcome,[12],inactive
same,outcome,[13],inactive
same,outcome,[14],inactive
same,outcome,[15],inactive
same,AC50,[16],25.3 µM (active)
same,AC50,[17],34.3 µM (active)
CCCOc1ccc(S(=O)(=O)N2CCN(CC)CC2)cc1-c1nc2c(CC)n(Cc3ccccn3)nc2c(=O)[nH]1,outcome,[18],inactive
same,outcome,[19],inactive
same,outcome,[1],inactive
same,AC50,[2],50 µM (active)
same,outcome,[3],inactive
same,outcome,[4],inactive
same,outcome,[5],inactive
same,outcome,[6],inactive
same,outcome,[7],inactive
same,AC50,[8],59.8 µM (active)
same,outcome,[9],inactive
same,outcome,[10],inactive
same,outcome,[11],inactive
same,outcome,[12],inactive
same,AC50,[13],2.87 µM (active)
same,outcome,[14],inactive
same,outcome,[15],inactive
same,AC50,[16],27.7 µM (active)
same,AC50,[17],5.49 µM (active)
CC(C)CCCCCCOC(=O)C1CCCCC1C(=O)OCCCCCCC(C)C (stereo not given),outcome,[1],inactive
same,outcome,[2],inactive
same,outcome,[3],inactive
same,outcome,[4],inactive
same,outcome,[5],inactive
same,outcome,[6],inactive
same,outcome,[7],inactive
same,AC50,[8],75.6 µM (active)
same,outcome,[9],inactive
same,outcome,[10],inactive
same,AC50,[11],0.00316 µM (active)
same,outcome,[12],inactive
same,outcome,[13],inactive
same,outcome,[14],inactive
same,outcome,[15],inactive
same,outcome,[16],inactive
same,outcome,[17],inactive
c1ccc2ncccc2c1,outcome,[1],inactive
same,outcome,[2],inactive
same,outcome,[3],inactive
same,outcome,[4],inactive
same,outcome,[5],inactive
same,outcome,[6],inactive
same,outcome,[7],inactive
same,AC50,[8],83.2 µM (active)
same,outcome,[9],inactive
same,outcome,[10],inactive
same,outcome,[11],inactive
same,outcome,[12],inactive
same,outcome,[13],inactive
same,outcome,[14],inactive
same,outcome,[15],inactive
same,outcome,[16],inactive
same,outcome,[17],inactive
